In PubChem BioAssay AID2177 (The Scripps Research Institute Molecular Screening Center, 2009) one finds inhibition data, which are given here for 27 compounds.

About 1,200 (0.38%) of roughly 320,000 compounds were called active.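 How the source made its calls: active means inhibition above the screen-wide mean plus 3 SD, limit set per campaign (cut at about 26% in these data); inactive means the rest.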 For the sample, actives were picked, then their nearest neighbours and some compounds at random.

For this experiment, the target named is Acyl-protein thioesterase 2 (Homo sapiens) (UniProt O95372). The experiment in a line: inhibition of human lysophospholipase 2 – biochemical, fluorescence polarization, FP-Rh probe ABPP, counter-screen for PME1 inhibitor project, primary screen (AID 2177).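 Further: 0% = LYPLA2 with DMSO and 100% = wells lacking LYPLA2 enzyme.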 The note with it: recombinant LYPLA2, FP-Rh probe fluorescence polarization; at 5.9 µM; active compounds read high. A general note: In fluorescence polarisation assays a small probe gives low polarisation when free and higher when bound to something large.
Chain of Acyl-protein thioesterase 2 (Homo sapiens) (O95372 whole entry, looked up): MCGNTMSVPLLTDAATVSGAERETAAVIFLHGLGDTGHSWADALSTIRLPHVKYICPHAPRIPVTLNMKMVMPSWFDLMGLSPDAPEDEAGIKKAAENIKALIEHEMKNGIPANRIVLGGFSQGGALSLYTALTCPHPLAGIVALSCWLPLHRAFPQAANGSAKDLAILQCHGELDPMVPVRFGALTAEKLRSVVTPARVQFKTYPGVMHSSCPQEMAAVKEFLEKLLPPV
As a reminder, the inhibition is the drop in the measured response relative to a control, in per cent. With `CCOC(=O)c1cc(NC(=O)SCC(=O)O)c(C)nc1C`, the inhibition is 4.19% (inactive).

Take `COc1ccc(N2CCN(C(=O)c3cccs3)CC2)cc1`: the inhibition is 8.83% (inactive).

Turning to `O=[N+]([O-])c1ccc(N2CCN(CC(O)COc3ccccc3)CC2)cc1` (configuration not stated), the inhibition is 29.5% (active).

`Cc1ccc(NC(=O)C(c2ccccc2)N2CCN(C(=O)c3ccco3)CC2)cc1` (configuration not stated): the inhibition is 0.07% (inactive).

For `Cc1ccc(N2CCN(/N=C/c3cccs3)CC2)cc1`, the inhibition is 6.07% (inactive).

Regarding `COc1ccc(-c2nnc(SC(C)C(=O)NC3CC3)o2)cc1` (configuration not stated), the inhibition was 1.72% (inactive).

As for `COc1cc(NS(=O)(=O)c2ccc3ccccc3c2)c2ncccc2c1`, the inhibition was -11.9% (inactive).

Regarding `CCOc1ccccc1N1CCN(C(=O)c2ccc3[nH]c(C)c(C)c3c2)CC1`, the inhibition is -3.51% (inactive).

As to `COc1ccc(C(C#N)Nc2ccccc2C)cc1` (configuration not stated), the inhibition is 2.16% (inactive).

Turning to `COc1ccc2c(c1)C=CC1(O2)N(CCO)c2ccccc2C1(C)C` (configuration not stated), the inhibition was -20.1% (inactive).

Regarding `COc1ccc(S(=O)(=O)N2CCOCC2)cc1NC(=O)Cc1c(F)cccc1Cl`, the inhibition was -4.41% (inactive).

In the case of `COCCOC(=O)C1=C(C)NC(=O)NC1c1ccc(Cl)cc1` (configuration not stated), the inhibition was 3.24% (inactive).

For `COc1ccccc1OCC(=O)O/N=C(\N)c1ccccn1`, the inhibition was -1.78% (inactive).

For the compound `O=C1OCC2=C1C(c1ccccc1)CC(=O)N2c1cccc(F)c1` (configuration not stated), the inhibition is 0.97% (inactive).

Take `COCCc1nn2c(=O)cc(COC(=O)c3cc(OC)c(OC)c(OC)c3)nc2s1`: the inhibition is 7.86% (inactive).

Take `Cc1ccc(C(c2sc3nc(C)nn3c2O)N2CCN(c3ccc(F)cc3)CC2)cc1` (configuration not stated): the inhibition is 36.7% (active).

`Cc1ccc(N2CCN(C3=NC(=O)/C(=C\c4cccs4)S3)CC2)cc1`: the inhibition was 51.7% (active).

As for `COc1ccccc1N1CC(C(=O)NCCN2C(=O)S/C(=C\c3cccnc3)C2=O)CC1=O` (configuration not stated), the inhibition was 1.85% (inactive).

Take `CCCCCC1CCC(c2nnc(SCC(C)=O)o2)CC1` (configuration not stated): the inhibition was 34.9% (active).

Turning to `C[C@H](OC(=O)n1ccnc1)[C@@H]1O[C@@]2(C)CCC[C@@H]1O2`, the inhibition is 3.91% (inactive).

For the compound `O=C(Nc1ccccc1Cl)/C(Cl)=C(\Cl)S(=O)c1ccccc1` (configuration not stated), the inhibition is -37.3% (inactive).

For `Oc1ccc(N=Cc2c(O)ccc3ccccc23)cc1`, the inhibition is 32.3% (active).

Turning to `CN(CC(=O)NCCc1ccccc1)S(=O)(=O)c1cnc[nH]1`, the inhibition was -2.19% (inactive).

For `CCOC(=O)CSc1nc2ccc(C)cc2n2cnnc12`, the inhibition was -0.15% (inactive).

For the compound `N#Cc1c(/N=C/N2CCCC2)oc(-c2ccccc2)c1-c1ccccc1`, the inhibition was 4.8% (inactive).

Consider `Cn1c(=O)cc(OCCCC(=O)N2CCN(Cc3ccc4c(c3)OCO4)CC2)c2ccccc21`, for which the inhibition was 9.58% (inactive).

Take `Cc1ccc(N2CCN(c3ccc(C)cc3)C2c2ccccn2)cc1`: the inhibition is 3.84% (inactive).
